Experimental data as given in PubChem BioAssay (NCI).
About 83,000 compounds went through this panel and 20% of them were active in at least one assay; those are over-represented in the sample as a whole.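 Note: values are percent growth. 100 is the growth of untreated cells, values between 100 and 0 indicate rising inhibition; between -100 and 0 indicates cell death.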 Active and inactive are the calls of the source. The calls were made as follows: active = growth percent below 10; inactive = the rest.

Tests used:
Experiment in all cases: NCI-60 one-dose screen, 48 h (100 = growth as untreated, 0 = no growth, -100 = all killed)
Conditions in all cases: 10 µM unless noted
[1] = system: SK-MEL-2 melanoma
[2] = system: EKVX NSCLC
[3] = system: SN12C renal
[4] = system: UO-31 renal
[5] = system: TK-10 renal
[6] = system: ACHN renal
[7] = system: CAKI-1 renal
[8] = system: A498 renal
[9] = system: CCRF-CEM leukemia
[10] = system: MOLT-4 leukemia
[11] = system: SR leukemia
[12] = system: RPMI-8226 leukemia
[13] = system: OVCAR-8 ovarian
[14] = system: OVCAR-5 ovarian
[15] = system: OVCAR-4 ovarian
[16] = system: SK-OV-3 ovarian
[17] = system: IGROV1 ovarian
[18] = system: OVCAR-3 ovarian
[19] = system: HS 578T breast
[20] = system: NCI/ADR-RES ovarian

Measured: growth

O=C(C[n+]1cccc2ccccc21)c1ccc(O)c(O)c1
inactive: [1] 90.8% | [2] 76.8% | [3] 72.4% | [4] 50.6% | [5] 39% | [6] 23.7% | [7] 83.6% | [8] 88.4% | [12] 17.4% | [13] 49.2% | [14] 88% | [15] 55.1% | [16] 120% | [17] 48.5% | [18] 35.7% | [19] 90.6%
active: [9] -13.8% | [10] 6.56% | [11] 7.71%

COc1cc2c3c(c4c5ccccc5[nH]c4c2c(OC)c1OC)C(=O)N(CCN1CCOCC1)C3=O
inactive: [1] 73.9% | [2] 91.2% | [3] 47.8% | [4] 52.4% | [5] 76.2% | [6] 35.2% | [7] 40.9% | [8] 54.1% | [9] 23.1% | [11] 21.5% | [12] 39.5% | [13] 31% | [14] 99.7% | [15] 70% | [16] 83.2% | [17] 53.9% | [18] 76.4% | [19] 66.6% | [20] 45.8%
active: [10] 6.55%

NC(=O)CSSCC(N)=O
inactive: [1] 107% | [2] 86.7% | [3] 108% | [4] 93% | [5] 110% | [6] 100% | [7] 99% | [8] 127% | [9] 88.3% | [10] 76.8% | [11] 85.2% | [12] 91.4% | [13] 101% | [14] 105% | [15] 111% | [16] 109% | [17] 97.8% | [18] 114% | [19] 97.6% | [20] 105%

CCOC(=O)c1cc(C#N)n2ccc3ccccc3c12
inactive: [1] 106% | [2] 90.9% | [3] 94.5% | [4] 101% | [5] 91.3% | [6] 109% | [7] 90.2% | [8] 88% | [9] 98.8% | [10] 96.2% | [11] 115% | [12] 111% | [13] 100% | [14] 94.2% | [15] 95.3% | [16] 36.5% | [17] 99.7% | [18] 102% | [19] 112%

CC(C)N1C(=O)S/C(=C2/SC(=O)N(C(C)C)C2=O)C1=O
inactive: [1] 98.7% | [2] 85.5% | [3] 94.8% | [4] 87.7% | [5] 89.9% | [6] 102% | [7] 98.8% | [8] 89.5% | [9] 38.9% | [10] 99.4% | [11] 103% | [12] 93.9% | [13] 104% | [14] 101% | [15] 97.4% | [16] 127% | [17] 98.9% | [18] 106% | [19] 99.7% | [20] 103%

COc1ccc(C(=O)c2nc3ccccc3n2CC(=O)c2ccc(Cl)cc2)cc1
inactive: [1] 63.5% | [2] 86% | [3] 45.5% | [4] 45.6% | [5] 51.7% | [6] 48.6% | [7] 23.7% | [8] 72.5% | [9] 13.8% | [10] 17.2% | [11] 16.7% | [13] 37.2% | [14] 47% | [15] 43.3% | [16] 107% | [17] 23.7%
active: [12] -17.4% | [18] -6.3% | [19] 8.51% | [20] -45.6%

COc1ccc(C(=O)C2C(C#N)C(C#N)C3c4ccccc4C=CN23)cc1 (stereo not drawn)
active: [13] -4.32%
inactive: [1] 88.5% | [2] 84.2% | [3] 80.9% | [4] 60.7% | [5] 131% | [6] 91.3% | [7] 72.4% | [8] 80.9% | [9] 82.5% | [10] 95.6% | [11] 105% | [12] 73.1% | [14] 101% | [15] 62.9% | [16] 93.6% | [17] 81% | [18] 92.2% | [19] 95.1% | [20] 87.9%

O=C1c2ccccc2C(=O)c2c([N+](=O)[O-])ccc(Cl)c21
inactive: [1] 107% | [2] 113% | [3] 97.5% | [4] 76.6% | [5] 87.6% | [6] 85.5% | [7] 39.4% | [8] 105% | [9] 63.2% | [10] 86.2% | [11] 54% | [12] 81.8% | [13] 75.2% | [14] 135% | [15] 62.2% | [16] 112% | [17] 71.5% | [18] 57.1% | [19] 98.8% | [20] 92.4%
